Test results from PubChem BioAssay.
The source made the active and inactive calls. Unless noted, how the calls were made is not given here.

How the values were obtained:
[1] = tested on: Wnt5a (protein binding on small-molecule microarray); test: Wnt5a binders on small-molecule microarray, primary screen, biophysical, 635/667 nm fluorescence (AID 1142); details: 635 nm fluorescence, higher = more signal;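 further: fluorescence read at 667 nm with signal to noise per printed feature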
[2] = cell viability in Huh7 cells, primary screen, cytotoxicity control for HCV replication inhibitor project, CellTiter-Glo luminescence, basal, 48 h (AID 1143); details: Huh7 HCV replicon, higher = more signal, called active from +8 up or from −8 down;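 further: Huh7 hepatoma cells carrying a hepatitis C replication reporter with no stimulus; test concentration not given here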
[3] = P. aeruginosa biofilm formation inhibitors, primary screen, PAO1 strain, BacTiter-Glo luminescence, LB-PBS (AID 1144); details: 12 h, higher = more signal
[4] = CREB reporter modulators without forskolin, primary screen, cell-based, PC12, CRE-LacZ reporter, unstimulated (AID 1145); details: no forskolin, luminescence, 4.5 h, higher = more signal, called active from +8 up or from −8 down
[5] = CREB reporter modulators under forskolin, primary screen, cell-based, PC12, CRE-LacZ reporter, forskolin-stimulated (AID 1146); details: luminescence, 4.5 h, higher = more signal, called active from +8 up or from −8 down;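 further: PC12 cells with 6xCRE LacZ reporter stimulated by forskolin 10 µM; beta-galactosidase reporter signal reflecting CREB driven transcription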
[6] = biological target: Streptavidin (Streptomyces avidinii) (UniProt P22629); test: streptavidin binders on small-molecule microarray, primary screen, artefact control for SMM compound annotation, biophysical, 635/667 nm fluorescence (AID 1147); details: streptavidin binding, higher = more signal;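 further: signal reflects streptavidin binding to arrayed compounds as a control protein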
Sequence of Streptavidin (Streptomyces avidinii) (P22629 whole entry, looked up): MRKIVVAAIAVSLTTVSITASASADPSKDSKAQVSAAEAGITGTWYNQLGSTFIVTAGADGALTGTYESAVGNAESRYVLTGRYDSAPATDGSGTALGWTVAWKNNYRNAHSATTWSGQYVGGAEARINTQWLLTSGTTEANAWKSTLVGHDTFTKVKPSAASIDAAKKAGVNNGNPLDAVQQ

[7] = small-molecule binders of probe aInhba, primary screen, biochemical, small-molecule microarray, 635/667 nm fluorescence (AID 1148); details: higher = more signal;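 further: score merges 667nm spot fluorescence with signal-to-noise for antibody binding to printed compounds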
[8] = biological target: Torsin-1A (Homo sapiens) (UniProt O14656); test: torsin A binders from cell lysate, primary screen, small-molecule microarray, wild-type, 635/667 nm (AID 1149); details: COS7 hTOR1A-WT lysate, 635 nm fluorescence, higher = more signal
Sequence of Torsin-1A (Homo sapiens) (O14656 whole entry, looked up): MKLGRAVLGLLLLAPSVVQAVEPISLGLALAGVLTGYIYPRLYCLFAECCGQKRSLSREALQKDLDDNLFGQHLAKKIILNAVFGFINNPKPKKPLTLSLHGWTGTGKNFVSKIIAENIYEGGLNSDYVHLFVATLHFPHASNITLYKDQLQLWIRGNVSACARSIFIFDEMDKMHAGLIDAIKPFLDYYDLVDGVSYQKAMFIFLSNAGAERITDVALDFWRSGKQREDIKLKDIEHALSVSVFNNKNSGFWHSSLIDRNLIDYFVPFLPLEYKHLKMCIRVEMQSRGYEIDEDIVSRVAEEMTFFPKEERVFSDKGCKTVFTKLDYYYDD

[9] = biological target: Torsin-1A (Homo sapiens) (UniProt O14656); test: small-molecule binders of mutant TOR1A in lysate, primary screen, cell lysate, small-molecule microarray, COS7 lysate, 635/667 nm fluorescence (AID 1150); details: COS7 hTOR1A mutant lysate, 635 nm fluorescence, higher = more signal;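 further: score pools 667 nm emission and signal to noise measuring lysate protein binding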
[10] = tested on: Sonic hedgehog protein (Shh); test: small-molecule binders of Shh protein, primary screen, biochemical, small-molecule microarray, 635/667 nm fluorescence (AID 1151); details: small-molecule microarray binding, 635 nm fluorescence; higher = more signal;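 further: Shh protein binding to compounds spotted on small-molecule microarray slides; score combines spot fluorescence intensity with signal-to-noise across triplicate slides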
[11] = E. coli DRC41 culture turbidity changes, primary screen, E. coli filamentation inducer project, strain DRC41, OD650, 48 h (AID 1152);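 further: E. coli MC1000 strain DRC41 lacking acrAB efflux pump and sulA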; details: E. coli DRC41 (acrAB sulA), higher = more signal, called active from +8 up or from −8 down
[12] = small-molecule binders of probe aLefty1, primary screen, biochemical, small-molecule microarray, 635/667 nm fluorescence (AID 1153); details: higher = more signal;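 further: score merges spot fluorescence with signal-to-noise ratio from the scanned slide images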
[13] = PSAC antagonists in infected red cells, primary screen, cell-based, P. falciparum Indochina, OD700, 1 h (AID 1154); details: P. falciparum Indochina infected RBC osmotic lysis, higher = more signal, called active from +8 up or from −8 down
[14] = PSAC antagonists in infected red cells, primary screen, cell-based, P. falciparum Indochina, OD700, 2 h (AID 1155);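 further: lysis reports solute entry through the parasite surface anion channel PSAC; channel blockers reduce lysis of infected cells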; details: P. falciparum Indochina infected erythrocytes, osmotic lysis OD700; higher = more signal, called active from +8 up or from −8 down
[15] = osmotic lysis modulators in infected erythrocytes, primary screen, PSAC antagonist project, cell-based, P. falciparum Indochina, OD700, 3 h (AID 1156); details: higher = more signal, called active from +8 up or from −8 down
[16] = PSAC antagonists in infected red cells, primary screen, cell-based, P. falciparum Indochina, OD700, 18 h (AID 1157); details: P. falciparum Indochina infected erythrocytes, osmotic lysis OD700, 18 h; higher = more signal, called active from +8 up or from −8 down
[17] = modulators of S6 phosphorylation in cells, primary screen, cell-based, A549, cytoblot, luminescence, serum-stimulated (AID 1158); details: A549 phospho-S6 cytoblot, 5 h, higher = more signal;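 further: serum-stimulated A549 lung adenocarcinoma cells; signal is phosphorylated S6 detected by cytoblot immunostaining with HRP secondary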
[18] = biological target: NADPH oxidase 2 (Homo sapiens) (UniProt P04839); test: NOX2-dependent H2O2 signal modulators, primary screen, NOX inhibitor project, cell-based, HEK293-NOX2, PMA-stimulated, Amplex Red fluorescence (AID 1159); details: 45 min, higher = more signal, called active from +8 up or from −8 down; further: test concentration not given here
Sequence of NADPH oxidase 2 (Homo sapiens) (P04839 whole entry, looked up): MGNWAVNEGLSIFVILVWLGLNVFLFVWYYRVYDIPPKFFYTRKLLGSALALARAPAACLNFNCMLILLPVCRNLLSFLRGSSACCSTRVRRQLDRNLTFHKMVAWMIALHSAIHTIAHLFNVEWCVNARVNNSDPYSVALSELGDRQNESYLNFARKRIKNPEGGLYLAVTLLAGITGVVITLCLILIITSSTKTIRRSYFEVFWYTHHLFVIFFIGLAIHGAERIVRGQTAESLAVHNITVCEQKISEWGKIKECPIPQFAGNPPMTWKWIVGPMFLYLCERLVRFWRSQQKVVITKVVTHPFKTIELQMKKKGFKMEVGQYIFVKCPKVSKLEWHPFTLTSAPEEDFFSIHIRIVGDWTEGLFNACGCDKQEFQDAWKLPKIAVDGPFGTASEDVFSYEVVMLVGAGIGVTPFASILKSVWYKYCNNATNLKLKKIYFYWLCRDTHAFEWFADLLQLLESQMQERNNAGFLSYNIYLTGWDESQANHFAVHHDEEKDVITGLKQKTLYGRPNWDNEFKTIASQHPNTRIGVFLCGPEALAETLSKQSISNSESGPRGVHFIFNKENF

[19] = biological target: NADPH oxidase 4 (Homo sapiens) (UniProt Q9NPH5); test: NOX4-dependent H2O2 signal modulators, primary screen, NOX inhibitor project, cell-based, HEK293-NOX4, tetracycline-induced, Amplex Red fluorescence (AID 1160); details: 45 min, higher = more signal, called active from +8 up or from −8 down
Sequence of NADPH oxidase 4 (Homo sapiens) (Q9NPH5 whole entry, looked up): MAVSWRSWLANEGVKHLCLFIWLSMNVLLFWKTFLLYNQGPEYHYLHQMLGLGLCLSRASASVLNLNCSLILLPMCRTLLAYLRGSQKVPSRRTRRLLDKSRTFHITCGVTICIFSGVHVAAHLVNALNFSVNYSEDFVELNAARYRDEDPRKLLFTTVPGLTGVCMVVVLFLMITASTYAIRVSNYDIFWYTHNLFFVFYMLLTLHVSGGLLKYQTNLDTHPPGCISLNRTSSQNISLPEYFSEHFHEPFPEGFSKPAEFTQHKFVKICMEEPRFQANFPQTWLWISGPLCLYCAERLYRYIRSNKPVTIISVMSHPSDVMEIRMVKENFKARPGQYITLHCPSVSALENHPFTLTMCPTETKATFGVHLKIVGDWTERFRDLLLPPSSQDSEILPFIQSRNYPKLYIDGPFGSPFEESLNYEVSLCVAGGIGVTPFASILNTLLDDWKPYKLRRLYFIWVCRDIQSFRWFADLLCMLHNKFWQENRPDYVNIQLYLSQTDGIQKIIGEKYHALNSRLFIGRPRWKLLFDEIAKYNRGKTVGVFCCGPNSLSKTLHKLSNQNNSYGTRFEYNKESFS

[20] = biological target: NADPH oxidase 5 (Homo sapiens) (UniProt Q96PH1); test: NOX5-dependent H2O2 signal modulators, primary screen, NOX inhibitor project, cell-based, HEK293-NOX5, Amplex Red fluorescence (AID 1161); details: HEK293-NOX5, ionomycin, 45 min, higher = more signal
Sequence of NADPH oxidase 5 (Homo sapiens) (Q96PH1 whole entry, looked up): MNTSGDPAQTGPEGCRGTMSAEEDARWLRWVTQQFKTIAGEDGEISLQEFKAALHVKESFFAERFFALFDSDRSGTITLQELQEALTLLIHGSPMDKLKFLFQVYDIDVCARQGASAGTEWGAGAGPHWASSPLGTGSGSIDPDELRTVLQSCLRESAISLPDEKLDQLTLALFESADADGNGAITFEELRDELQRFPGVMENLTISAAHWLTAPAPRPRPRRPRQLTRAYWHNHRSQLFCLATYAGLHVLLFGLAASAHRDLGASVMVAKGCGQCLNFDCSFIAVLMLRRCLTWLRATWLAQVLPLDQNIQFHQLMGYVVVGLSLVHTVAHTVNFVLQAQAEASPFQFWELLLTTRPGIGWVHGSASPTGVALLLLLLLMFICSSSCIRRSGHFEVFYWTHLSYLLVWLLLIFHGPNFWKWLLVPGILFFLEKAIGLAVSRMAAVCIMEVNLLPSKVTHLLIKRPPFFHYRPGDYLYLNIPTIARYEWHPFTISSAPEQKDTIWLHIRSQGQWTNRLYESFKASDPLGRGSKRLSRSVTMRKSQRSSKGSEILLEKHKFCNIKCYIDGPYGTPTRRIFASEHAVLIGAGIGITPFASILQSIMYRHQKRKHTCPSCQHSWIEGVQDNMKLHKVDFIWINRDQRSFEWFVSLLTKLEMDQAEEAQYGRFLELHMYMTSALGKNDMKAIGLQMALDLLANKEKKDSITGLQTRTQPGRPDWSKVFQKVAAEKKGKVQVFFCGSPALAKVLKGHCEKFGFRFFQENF

Compound	composite z-score [1]	z-score [2]	z-score [3]	z-score [4]	z-score [5]	composite z-score [6]	composite z-score [7]	composite z-score [8]	composite z-score [9]	composite z-score [10]	z-score [11]	composite z-score [12]	z-score [13]	z-score [14]	z-score [15]	z-score [16]	z-score [17]	z-score [18]	z-score [19]	z-score [20]
CN1C(=O)C2C=CC(C(O)c3ccccc3)N(N(c3ccccc3)c3ccccc3)C2C1=O (stereo not given)	-0.117	0.653 (inactive)	0.808 (inactive)	-0.712 (inactive)	0.635 (inactive)	0.39	0.0051	-0.351	-0.398	0.522	-0.84 (inactive)	0.267	0.581 (inactive)	0.693 (inactive)	-0.284 (inactive)	0.9 (inactive)	-0.809	-1.19 (inactive)	-0.586 (inactive)	0.121
CC(=O)NCCCC[C@@H]1NC(=O)[C@@H]2C[C@H](C(=O)NCCCCCNC(=O)CS)[C@H](c3cccc(OCCO)c3)N2C1=O	-0.149	-1.12 (inactive)	-0.617 (inactive)	-1.48 (inactive)	-1.4 (inactive)	-0.526	-0.101	0.653	0.541	1.62	1.52 (inactive)	0.0536	1.33 (inactive)	-0.202 (inactive)	0.344 (inactive)	-1.85 (inactive)	0.697	-1.05 (inactive)	0.489 (inactive)	0.0642
COc1ccccc1CN1C(=O)c2ccccc2[C@@H](C(=O)NC2CC2)[C@@H]1c1ccc(CO)cc1	0.845	-0.132 (inactive)	0.217 (inactive)	-0.709 (inactive)	-1.03 (inactive)	0.53	0.297	0.848	0.385	1.8	0.818 (inactive)	0.16	2.49 (inactive)	0.873 (inactive)	1.59 (inactive)	0.818 (inactive)	-0.291	0.211 (inactive)	0.48 (inactive)	0.718
COc1ccc(CCNC(=O)[C@@]2(C)c3ccccc3C(=O)N(C(C)C)[C@H]2c2ccc(CO)cc2)cc1	0.435	-1.03 (inactive)	1.08 (inactive)	0.827 (inactive)	0.727 (inactive)	0.454	-0.102	0.0534	-0.176	0.794	0.312 (inactive)	-0.28	1.66 (inactive)	0.133 (inactive)	0.386 (inactive)	-0.0145 (inactive)	-0.441	-1.12 (inactive)	-0.479 (inactive)	-0.224
C=C(/C(=C/C[C@H](OC(C)=O)c1ccccc1OCCO)c1cnc2ccccc2c1)C(C)C	0.025	-1.61 (inactive)	0.445 (inactive)	4.98 (inactive)	1.49 (inactive)	0.533	0.0543	0.316	0.0233	1.09	-0.564 (inactive)	-0.0654	9.77 (active)	1.55 (inactive)	1.29 (inactive)	0.724 (inactive)	0.193	-0.353 (inactive)	-0.402 (inactive)	-1.08
C=C(COC)/C(=C/C[C@@H](OC(=O)c1ccncc1)c1ccc(CO)o1)c1cc(C(=O)OC)ccc1OC	1.08	-0.158 (inactive)	-0.985 (inactive)	0.904 (inactive)	1.31 (inactive)	0.207	-0.0645	1.1	0.756	2.17	0.855 (inactive)	0.062	3.87 (inactive)	0.453 (inactive)	1.57 (inactive)	0.308 (inactive)	0.934	-0.631 (inactive)	-0.124 (inactive)	-0.495
CC(C)=CCCC(C)=CC(O)C1C=CC2C(=O)N(C)C(=O)C2N1Nc1ccccc1 (stereo not given)	0.485	-2.96 (inactive)	-0.545 (inactive)	-0.333 (inactive)	-0.465 (inactive)	1.87	0.115	-0.365	0.178	1.32	-1.5 (inactive)	0.525	7.27 (inactive)	2.86 (inactive)	0.977 (inactive)	1.93 (inactive)	-0.595	-1.51 (inactive)	-3.97 (inactive)	-1.98
NC(=O)N1C(=O)C2C(C1=O)C1C=C(c3ccc(CO)cc3)C2C(c2cccs2)N1Cc1cccc(OC(F)(F)F)c1 (stereo not given)	0.24	-3.63 (inactive)	0.945 (inactive)	1.08 (inactive)	-1.58 (inactive)	0.514	0.29	0.635	0.522	0.235	-3.19 (inactive)	0.424	3.08 (inactive)	-0.687 (inactive)	0.195 (inactive)	-1.98 (inactive)	2.65	-1.02 (inactive)	-1.22 (inactive)	-1.25
COC(=O)[C@@]1(Cc2ccc(OC)cc2)[C@H]2c3cc(C(=O)N(C)C)n(C)c3C[C@H]2CN1C(=O)c1ccccc1	0.485	-3.59 (inactive)	0.584 (inactive)	0.0041 (inactive)	0.0225 (inactive)	1.77	0.706	-0.0231	0.777	0.418	-2.89 (inactive)	1.56	1.98 (inactive)	0.451 (inactive)	1.07 (inactive)	1.16 (inactive)	0.775	1.12 (inactive)	1.77 (inactive)	2.16
O=C1C2C=CC(C(O)c3cc(C(F)(F)F)cc(C(F)(F)F)c3)N(n3cnnc3)C2C(=O)N1Cc1ccccc1 (stereo not given)	-0.484	-1.34 (inactive)	-1.12 (inactive)	0.089 (inactive)	0.753 (inactive)	0.0422	-0.0719	-0.808	-0.0144	-0.755	-0.546 (inactive)	0.197	1.56 (inactive)	1.11 (inactive)	1.69 (inactive)	0.833 (inactive)	-0.241	-0.497 (inactive)	-0.889 (inactive)	-0.379
C=CCNC(=O)[C@@H]1[C@H]2C(=O)O[C@H](c3ccccc3)[C@H](c3ccccc3)N2[C@H](c2ccc(OCCO)cc2)[C@@]12C(=O)Nc1ccc(C#CCC(C(=O)OC)C(=O)OC)cc12	0.187	-3.86 (inactive)	0.827 (inactive)	0.488 (inactive)	-1.19 (inactive)	0.316	0.573	0.309	1.46	1.49	1.13 (inactive)	0.0973	5.24 (inactive)	1.59 (inactive)	1.28 (inactive)	0.653 (inactive)	-0.186	2.32 (inactive)	0.186 (inactive)	0.236
COC(=O)c1c(CC[C@@H](CO)NC(=O)NCCn2cc(C3(O)CCCC3)nn2)oc(C(C)=O)c1C(=O)OC	-0.344	-0.177 (inactive)	0.699 (inactive)	0.978 (inactive)	-0.194 (inactive)	0.102	-0.203	-0.0395	0.105	-0.303	-1.2 (inactive)	-0.403	2.06 (inactive)	0.474 (inactive)	1.29 (inactive)	0.533 (inactive)	-0.359	-0.278 (inactive)	0.233 (inactive)	-0.666
CCOC(=O)C[C@H]1[C@H](OC(=O)c2ccc(C(=O)c3ccccc3)cc2)[C@@H](NC(=O)c2ccc3ccccc3c2)c2cc(OCCCO)ccc2N1C(=O)Cc1ccc(OC)cc1	-0.354	-0.132 (inactive)	-0.329 (inactive)	-0.635 (inactive)	-0.383 (inactive)	0.271	-0.102	1.08	0.16	-0.006	0.739 (inactive)	0.138	6.12 (inactive)	0.448 (inactive)	0.337 (inactive)	0.184 (inactive)	0.742	-0.992 (inactive)	0.557 (inactive)	0.161
CC(C)=CCN[C@H](CO)c1ccccc1	-0.249	-3.85 (inactive)	-0.0678 (inactive)	-1.05 (inactive)	0.0877 (inactive)	0.0079	0.102	-0.801	0.324	0.627	-0.209 (inactive)	-0.114	0.128 (inactive)	-0.916 (inactive)	0.198 (inactive)	-2.39 (inactive)	0.983	-0.763 (inactive)	-0.688 (inactive)	-1.61
C=CCC(OC(C)=O)[C@@H]1[C@@H](N(Cc2ccc(-c3cccc(C(F)(F)F)c3)o2)C(=O)c2ccc(C)cc2)c2cc(OCCCO)ccc2N1C(=O)Cc1ccc2ccccc2c1 (stereo not given in full)	-0.125	-0.0329 (inactive)	-0.568 (inactive)	-1.1 (inactive)	-0.0977 (inactive)	-0.269	-0.024	-0.563	-0.702	0.223	1.93 (inactive)	-0.0035	1.05 (inactive)	0.172 (inactive)	-0.305 (inactive)	0.825 (inactive)	0.533	-0.439 (inactive)	1.04 (inactive)	1.51
COc1cccc(-c2cccc(=O)o2)c1	0.595	0.064 (inactive)	0.77 (inactive)	-0.228 (inactive)	-0.977 (inactive)	0.438	0.177	0.0114	0.698	-0.207	0.0997 (inactive)	0.565	10.4 (active)	1.6 (inactive)	-0.685 (inactive)	0.611 (inactive)	-0.684	0.705 (inactive)	-1.15 (inactive)	-1.47
CCCC[C@H]1OB(O)C[C@H]2C1=C(COC)Cn1c(=O)n(-c3ccccc3)c(=O)n12	0.0162	0.0344 (inactive)	-0.549 (inactive)	-0.327 (inactive)	0.124 (inactive)	-0.333	-0.182	0.0681	0.0861	0.948	0.929 (inactive)	-0.101	0.43 (inactive)	0.0541 (inactive)	0.11 (inactive)	0.0357 (inactive)	0.385	0.175 (inactive)	0.317 (inactive)	0.476
